High-throughput results (PubChem BioAssay)
Pf Dd2 inh: qHTS Primary assay for Inhibitors of Plasmodium falciparum Dd2 growth in vitro; P. falciparum Dd2 growth, SYBR Green, 72 h; 120,000 compounds, 4.3% hits; Potency, µM (titrated, usually from 28.9 µM), for the others: at the top dose activity, negative = inhibition, actives largely listed as inhibitors; active = well fitted inhibition curve with a large enough effect;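 also: plate controls were DMSO vehicle for no effect and reference drug for full effect; nearly all actives have a fitted effect of over 65% in size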
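Infected erythrocytes (Dd2, 0.3% parasitemia, 2.5% hematocrit final) are added to compound in RPMI-1640/Albumax II medium, grown 72 h at 37C in low oxygen, then lysed with saponin/Triton-X containing SYBR Green and read by fluorescence.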
Numbers without * were called inactive; i = inactive; [ ] = dose if it differs, or a comment. Many of the other results were omitted from the sample, so hits are more common in it than they were. Potency is read from the fitted curve at half-maximal effect.

SMILES	Pf Dd2 inh
Cc1ccc(C(=O)N2CCCCC2C(=O)Nc2cccc(-c3nnc(C)s3)c2)cn1 (configuration not stated)	-19%
COc1ccc(Nc2cc(C)nc3c(C)c(C)ccc23)cc1	-15%
Cc1cccc(N2CCN(c3nccc(-c4ccccn4)n3)CC2)n1	-14%
Cc1noc(C)c1[S+](=O)([O-])N1CCC2(CC1)OCCN(Cc1ccccc1)C2=O	i
O=C1CC(c2noc(Cc3ccc(Cl)cc3)n2)CN1C1CCCCC1 (configuration not stated)	-18%
CCC(=O)N1CCC(Oc2ccc(NC(=O)Cc3ccncc3)cn2)C1 (configuration not stated)	-20%
CN(C)c1nccnc1OC1CCN(C(=O)c2ccncc2)C1 (configuration not stated)	i
CCc1cc(N2CCN(C)C3(CCC(=O)N(C)CC3)C2)nc(N(C)C)n1 (configuration not stated)	-13%
CC1=NOC2(CCN([S+](=O)([O-])c3cccs3)C2)C1 (configuration not stated)	-5%[44.1 µM]
O=C(Cn1ccn2nc(-c3ccc(F)cc3)c(CO)c2c1=O)Nc1ccc2c(c1)OCO2	-21%
CN(C)c1cccc(-c2cnc(Nc3ccc4c(c3)OCCO4)c3c2CCO3)c1	-29%[44.1 µM]
CCc1n[nH]c(CC2CCN(C(=O)C3CC3)CC2)n1	4%
O=C(O)c1cncc(N2CCC3(CC2)CNC(C(=O)O)C3)n1 (configuration not stated)	3%
CC(=O)Nc1ccccc1-c1c(C)nn2c1N(Cc1ccccc1)CCC2	i
COc1ccc2c(c1)c(=O)c(S(=O)(=O)c1ccc(Cl)cc1)cn2Cc1cc(C)ccc1C	11µM*
CN(CC1CCN(CCc2cccc(F)c2)CC1)C(=O)[C@@H](N)Cc1cnc[nH]1	-1%
O=c1ccc(-c2cccs2)c2n1C[C@H]1C[C@@H]2CN(S(=O)(=O)c2cccs2)C1	-21%[44.1 µM]
COc1ccc(C2Cn3nnc(C(=O)N4CCC(C(=O)NCCc5ccccc5)CC4)c3CO2)cc1 (configuration not stated)	-13%
O=C(N[C@H]1CCN2C(=O)c3cc(-c4ccccc4F)ccc3NC(=O)[C@H]12)c1cnccn1	5.6µM*
Cc1ccc(C(=O)N2CCC3(CC2)CC(N(Cc2ccccc2)C2CC2)CCO3)s1 (configuration not stated)	1.6µM*
Cn1ccc(C(=O)N2CC3ON=C(C(=O)NCc4ccc(F)cc4)C3C2)n1 (configuration not stated)	5%
Cc1cc(=O)n(CCN2CCOCC2)c(N2CCCC2)n1	2%
O=C1[C@H]2CN(Cc3ccc(C(F)(F)F)cc3)C[C@H]2C(=O)N1CCc1ccccc1	i
Cc1nc(-c2c3n(c(=O)n(CC(=O)NCc4ccccc4Cl)c2=O)CCCCC3)no1	-1%
CCOc1ccc(NC(=O)Cn2cc(C(=O)c3ccc(C)c(C)c3)c(=O)c3cc(OC)c(OC)cc32)cc1	12%
SMILES	Pf Dd2 inh
CCc1cc(=O)n(CC(=O)Nc2ccc(C)cc2Cl)c(N2CCOCC2)n1	i
COc1ccc(C(=O)NC[C@@H]2C=C(C)[C@H](CC(=O)O)C[C@H]2C(C)C)cc1	-5%[44.1 µM]
NC(=O)Cc1c[nH]c2ncc(-c3cccc(F)c3)cc12	-22%[44.1 µM]
COc1ccc(OC)c(NC(=O)CC2CCOCC2)c1	39%
CNC(=O)c1ccc(CNc2cc(C3CC(O)C3)nc(N)n2)o1 (configuration not stated)	-8%
CCc1nc(N2CCc3ccccc3C2)ncc1C(=O)O	14%
CN[C@@H](C)C(=O)N1CC[C@H](NC(=O)c2ccncc2)C[C@H]1C(=O)N[C@@H](Cc1ccc(OC)cc1)C(N)=O	28%
O=c1ccc2cc(S(=O)(=O)N3CCC4(CCCNC4)C3)ccc2o1 (configuration not stated)	-13%
COCCO[C@H]1C(=O)N(C2CCN(C(=O)Nc3ccccc3F)CC2)[C@H]1c1ccncc1	25%
O=C(CCC1CCCN(S(=O)(=O)c2ccccc2F)C1)NCCCN1CCOCC1 (configuration not stated)	-8%
COCCNC(=O)c1ccc2c(c1)ncn2-c1cc(C)ccc1OC	-11%
CCOc1cc(C(=O)NC2CCN(c3cc(-c4cccs4)[nH]n3)C2)cc(OCC)c1OCC (configuration not stated)	i
O=C1NCCOCCCN(S(=O)(=O)c2ccc3c(c2)CCC3)[C@H]2CCC[C@@H]12	-23%
COCC(=O)N1CCC2(CC1)C(=O)Nc1cc(Oc3cccc(N(C)C)c3)c(OC)cc12	-25%[44.1 µM]
Cc1ccccc1Nc1nn2c(=O)c3ccc(C(=O)NCC(C)c4ccccc4)cc3nc2s1 (configuration not stated)	13µM*
O=C(c1cccc(Cl)c1)N1CCC(N(Cc2ccccc2)C2CCOCC2)CC1	5µM*
CN1C(=O)[C@@H]2C[C@@H](O)CN2C2(CN(CC3CCCCC3)C2)C1=O	13%[44.1 µM]
CCN(CC)S(=O)(=O)c1ccc(NC(=O)Cn2ncc3c([nH]c4ccccc43)c2=O)cc1	45%
COCCN1C(=O)CS(=O)(=O)C12CCN(C(=O)c1sccc1C)CC2	-15%
CC1CCN(C(=O)CSc2c3c(nc4cc(Cl)ccc24)CCCC3)CC1	-24%
CCc1ccccc1NC(=O)Cn1c(-c2ccc(F)cc2)nc(C)c(CCO)c1=O	-11%
CCC(C)NC(=O)c1cnn(-c2ccc(Cl)cc2)c1C1CCN(C(=O)OC(C)(C)C)CC1 (configuration not stated)	11µM*
COC[C@@H]1CN(C(=O)Cc2cc(C)no2)C[C@H]1c1ccncc1	16%
CCc1cccc(NC(=O)c2c(C)oc3ncnc(N4CCCCC4)c23)c1	-10%
CCOc1cccc(CC(=O)N2CCc3c([nH]c4ccccc34)C2c2ccc(Cl)cc2)c1OCC (configuration not stated)	5µM*
SMILES	Pf Dd2 inh
COc1cc(Cl)cc(CN2CCC3(CCCNC3)C2)c1OC (configuration not stated)	8.9µM*
O=C1COc2ccc(Nc3cccc(F)c3)nc2CN1CCOc1ccccc1	-2%[44.1 µM]
OC1CC(c2cc(NCCCn3ccc4ccccc43)ncn2)C1 (configuration not stated)	-18%
O=C(c1ccccc1OCC1CCCN(Cc2ccc(F)cc2Cl)C1)N1CCOCC1 (configuration not stated)	i
O=C(N[C@@H]1COCC[C@H]1OCc1ccccn1)c1cnc(C2CC2)nc1	-12%
Fc1ccccc1-c1cnc2n[nH]c(-c3ccc4c(c3)OCO4)c2n1	i
COc1ccc(Nc2oc(-c3ccc(COc4ccccc4C)o3)nc2C#N)cc1	11µM*
CC(C)(C)CC(=O)N[C@H]1C[C@@](O)(C(=O)NCC(N)=O)C[C@@H](O)[C@@H]1O	12%[44.1 µM]
Cc1noc(-c2ccc(OC(F)(F)F)cc2)c1C(=O)NCCCOC(C)C	i
Cc1ccc(-c2nnc(Nc3ccccc3O)c3ccccc23)cc1	-24%
COc1ccc(-c2nc3cc(C)ccc3cc2CN2CCCC(O)C2)cc1OC (configuration not stated)	-19%
N#CC1=C(N)N(c2ccc(Cl)cc2)C2=C(C(=O)CCC2)C1c1cc(CN2CCOCC2)cs1 (configuration not stated)	13µM*
COC[C@@H]1[C@H](C(=O)NCCC2=CCCCC2)CCC(=O)N1C	17%
COc1ccc(NC(=O)c2ccco2)cc1NC(=O)COc1ccc(C)cc1C	2.8µM*
CCOC(=O)c1nc(Nc2cccc(C)c2)c2ccccc2n1	4%
COC(=O)c1sc(-c2ccccc2)cc1NC(=O)Nc1ccccc1Cl	11µM*
